# What was measured:
# Experiment in all cases: SPOT peptide array binding signal intensity (averaged, normalized) (arbitrary units (background-subtracted, floor 0; scale differs between SH3 domains)); higher = stronger binding of the SH3 domain to the peptide
# [1] = target: CaNbp2
# Method in brief: (§1)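 Four yeast species supplied the SH3 domains, which were expressed as GST fusions in E. coli BL21(DE3) and purified on glutathione Sepharose. Incubation with cellulose membranes carrying synthetic 15-mer peptides, cysteines exchanged for serines, ran overnight at 4°C at 10 μg/ml in TBS-based blocking buffer. Binding signal is reported as normalized, background-subtracted spot intensity averaged over replicates, in arbitrary units not shared between domains.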
# [2] = target: CaRvs167
# Method in brief: as §1
# [3] = target: CaRvs167-3
# Method in brief: as §1
# [4] = target: CaSho1
# Method in brief: as §1
# [5] = target: CaSla1-D1-D2
# Method in brief: as §1
# [6] = target: CaSla1-D3
# Method in brief: as §1
# [7] = target: ScAbp1
# Method in brief: as §1
# [8] = target: ScBbc1
# Method in brief: as §1
# [9] = target: ScBem1-D1
# Method in brief: as §1
# [10] = target: ScBzz1-D1
# Method in brief: as §1
# [11] = target: ScBzz1-D2
# Method in brief: as §1
# [12] = target: ScCyk3
# Method in brief: as §1
# [13] = target: ScFus1
# Method in brief: as §1
# [14] = target: ScHof1
# Method in brief: as §1
# [15] = target: ScHse1
# Method in brief: as §1
# [16] = target: ScLsb1
# Method in brief: as §1
# [17] = target: ScLsb2
# Method in brief: as §1
# [18] = target: ScLsb3
# Method in brief: as §1
# [19] = target: ScLsb4
# Method in brief: as §1
# [20] = target: ScMyo3
# Method in brief: as §1
# [21] = target: ScMyo5
# Method in brief: as §1
# [22] = target: ScNbp2
# Method in brief: as §1
# [23] = target: ScPex13
# Method in brief: as §1
# [24] = target: ScRvs167
# Method in brief: as §1
# [25] = target: ScSho1
# Method in brief: as §1
# [26] = target: ScSla1-D1-D2
# Method in brief: as §1
# [27] = target: ScSla1-D3
# Method in brief: as §1
# [28] = target: SpAbp1-D1
# Method in brief: as §1
# [29] = target: SpBbc1
# Method in brief: as §1
# [30] = target: SpBzz1-D1
# Method in brief: as §1
# [31] = target: SpBzz1-D2
# Method in brief: as §1
# [32] = target: SpCyk3
# Method in brief: as §1
# [33] = target: SpHof1
# Method in brief: as §1
# [34] = target: SpHof1-2
# Method in brief: as §1
# [35] = target: SpHof1-3
# Method in brief: as §1
# [36] = target: SpHse1
# Method in brief: as §1
# [37] = target: SpLsb1
# Method in brief: as §1
# [38] = target: SpLsb4
# Method in brief: as §1
# [39] = target: SpMyo1
# Method in brief: as §1
# [40] = target: SpNbp2
# Method in brief: as §1
# [41] = target: SpPex13
# Method in brief: as §1
# [42] = target: SpRvs167
# Method in brief: as §1
# [43] = target: SpSla1-D1-D2
# Method in brief: as §1
# [44] = target: SpSla1-D3
# Method in brief: as §1
# [45] = target: AgAbp1
# Method in brief: as §1
# [46] = target: AgBbc1
# Method in brief: as §1
# [47] = target: AgBem1-D1
# Method in brief: as §1
# [48] = target: AgBzz1-D1
# Method in brief: as §1
# [49] = target: AgBzz1-D2
# Method in brief: as §1
# [50] = target: AgCyk3
# Method in brief: as §1
# [51] = target: AgFus1
# Method in brief: as §1
# [52] = target: AgHof1
# Method in brief: as §1
# [53] = target: AgHse1
# Method in brief: as §1
# [54] = target: AgLsb1
# Method in brief: as §1
# [55] = target: AgLsb4
# Method in brief: as §1
# [56] = target: AgMyo5
# Method in brief: as §1
# [57] = target: AgNbp2
# Method in brief: as §1
# [58] = target: AgRvs167
# Method in brief: as §1
# [59] = target: AgSho1
# Method in brief: as §1
# [60] = target: AgSla1-D1-D2
# Method in brief: as §1
# [61] = target: AgSla1-D3
# Method in brief: as §1
# [62] = target: CaAbp1-D1
# Method in brief: as §1
# [63] = target: CaAbp1-D2
# Method in brief: as §1
# [64] = target: CaBbc1
# Method in brief: as §1
# [65] = target: CaBem1-D1
# Method in brief: as §1
# [66] = target: CaBzz1-D1
# Method in brief: as §1
# [67] = target: CaBzz1-D2
# Method in brief: as §1
# [68] = target: CaCyk3
# Method in brief: as §1
# [69] = target: CaFus1
# Method in brief: as §1
# [70] = target: CaHof1
# Method in brief: as §1
# [71] = target: CaHse1
# Method in brief: as §1
# [72] = target: CaLsb1
# Method in brief: as §1
# [73] = target: CaLsb4
# Method in brief: as §1
# [74] = target: CaMyo5
# Method in brief: as §1
binder,measurement,setting,value
FYHRPAPKPPVTKKV,SPOT peptide array binding signal intensity,[1],843
same,SPOT peptide array binding signal intensity,[2],3
same,SPOT peptide array binding signal intensity,[3],≤ 0
same,SPOT peptide array binding signal intensity,[4],≤ 0
same,SPOT peptide array binding signal intensity,[5],105
same,SPOT peptide array binding signal intensity,[6],45.2
same,SPOT peptide array binding signal intensity,[7],87.5
same,SPOT peptide array binding signal intensity,[8],330
same,SPOT peptide array binding signal intensity,[9],4
same,SPOT peptide array binding signal intensity,[10],678
same,SPOT peptide array binding signal intensity,[11],39
same,SPOT peptide array binding signal intensity,[12],≤ 0
same,SPOT peptide array binding signal intensity,[13],≤ 0
same,SPOT peptide array binding signal intensity,[14],≤ 0
same,SPOT peptide array binding signal intensity,[15],≤ 0
same,SPOT peptide array binding signal intensity,[16],32.5
same,SPOT peptide array binding signal intensity,[17],106
same,SPOT peptide array binding signal intensity,[18],53
same,SPOT peptide array binding signal intensity,[19],3
same,SPOT peptide array binding signal intensity,[20],284
same,SPOT peptide array binding signal intensity,[21],459
same,SPOT peptide array binding signal intensity,[22],1680
same,SPOT peptide array binding signal intensity,[23],530
same,SPOT peptide array binding signal intensity,[24],12.8
same,SPOT peptide array binding signal intensity,[25],12
same,SPOT peptide array binding signal intensity,[26],238
same,SPOT peptide array binding signal intensity,[27],475
same,SPOT peptide array binding signal intensity,[28],50.5
same,SPOT peptide array binding signal intensity,[29],19.2
same,SPOT peptide array binding signal intensity,[30],647
same,SPOT peptide array binding signal intensity,[31],2.5
same,SPOT peptide array binding signal intensity,[32],2
same,SPOT peptide array binding signal intensity,[33],12.5
same,SPOT peptide array binding signal intensity,[34],≤ 0
same,SPOT peptide array binding signal intensity,[35],≤ 0
same,SPOT peptide array binding signal intensity,[36],≤ 0
same,SPOT peptide array binding signal intensity,[37],8
same,SPOT peptide array binding signal intensity,[38],54
same,SPOT peptide array binding signal intensity,[39],132
same,SPOT peptide array binding signal intensity,[40],9
same,SPOT peptide array binding signal intensity,[41],6
same,SPOT peptide array binding signal intensity,[42],9.33
same,SPOT peptide array binding signal intensity,[43],≤ 0
same,SPOT peptide array binding signal intensity,[44],≤ 0
IHTRRPSSTSQYLIR,SPOT peptide array binding signal intensity,[45],235
same,SPOT peptide array binding signal intensity,[46],354
same,SPOT peptide array binding signal intensity,[47],254
same,SPOT peptide array binding signal intensity,[48],73.5
same,SPOT peptide array binding signal intensity,[49],58.5
same,SPOT peptide array binding signal intensity,[50],4
same,SPOT peptide array binding signal intensity,[51],406
same,SPOT peptide array binding signal intensity,[52],44.2
same,SPOT peptide array binding signal intensity,[53],202
same,SPOT peptide array binding signal intensity,[54],242
same,SPOT peptide array binding signal intensity,[55],32
same,SPOT peptide array binding signal intensity,[56],194
same,SPOT peptide array binding signal intensity,[57],106
same,SPOT peptide array binding signal intensity,[58],1.33
same,SPOT peptide array binding signal intensity,[59],22.5
same,SPOT peptide array binding signal intensity,[60],44
same,SPOT peptide array binding signal intensity,[61],11.8
same,SPOT peptide array binding signal intensity,[62],732
same,SPOT peptide array binding signal intensity,[63],571
same,SPOT peptide array binding signal intensity,[64],415
same,SPOT peptide array binding signal intensity,[65],43
same,SPOT peptide array binding signal intensity,[66],249
same,SPOT peptide array binding signal intensity,[67],267
same,SPOT peptide array binding signal intensity,[68],17
same,SPOT peptide array binding signal intensity,[69],699
same,SPOT peptide array binding signal intensity,[70],0.5
same,SPOT peptide array binding signal intensity,[71],110
same,SPOT peptide array binding signal intensity,[72],22
same,SPOT peptide array binding signal intensity,[73],150
same,SPOT peptide array binding signal intensity,[74],208
same,SPOT peptide array binding signal intensity,[1],94.5
same,SPOT peptide array binding signal intensity,[2],19.7
same,SPOT peptide array binding signal intensity,[3],69.5
same,SPOT peptide array binding signal intensity,[4],369
same,SPOT peptide array binding signal intensity,[5],126
same,SPOT peptide array binding signal intensity,[6],15.8
same,SPOT peptide array binding signal intensity,[7],97.5
same,SPOT peptide array binding signal intensity,[8],144
same,SPOT peptide array binding signal intensity,[9],40.5
same,SPOT peptide array binding signal intensity,[10],50
same,SPOT peptide array binding signal intensity,[11],50.5
same,SPOT peptide array binding signal intensity,[12],35
same,SPOT peptide array binding signal intensity,[13],593
same,SPOT peptide array binding signal intensity,[14],1
same,SPOT peptide array binding signal intensity,[15],465
same,SPOT peptide array binding signal intensity,[16],3
same,SPOT peptide array binding signal intensity,[17],162
same,SPOT peptide array binding signal intensity,[18],158
same,SPOT peptide array binding signal intensity,[19],6.5
same,SPOT peptide array binding signal intensity,[20],82
same,SPOT peptide array binding signal intensity,[21],243
same,SPOT peptide array binding signal intensity,[22],267
same,SPOT peptide array binding signal intensity,[23],10.8
same,SPOT peptide array binding signal intensity,[24],19.8
same,SPOT peptide array binding signal intensity,[25],585
same,SPOT peptide array binding signal intensity,[26],172
same,SPOT peptide array binding signal intensity,[27],14.5
same,SPOT peptide array binding signal intensity,[28],826
same,SPOT peptide array binding signal intensity,[29],60
same,SPOT peptide array binding signal intensity,[30],632
same,SPOT peptide array binding signal intensity,[31],6.5
same,SPOT peptide array binding signal intensity,[32],10
same,SPOT peptide array binding signal intensity,[33],51
same,SPOT peptide array binding signal intensity,[34],10.5
same,SPOT peptide array binding signal intensity,[35],669
same,SPOT peptide array binding signal intensity,[36],352
same,SPOT peptide array binding signal intensity,[37],292
same,SPOT peptide array binding signal intensity,[38],138
same,SPOT peptide array binding signal intensity,[39],138
same,SPOT peptide array binding signal intensity,[40],96.5
same,SPOT peptide array binding signal intensity,[41],10
same,SPOT peptide array binding signal intensity,[42],31.3
same,SPOT peptide array binding signal intensity,[43],2
same,SPOT peptide array binding signal intensity,[44],6
